PAFAH1B3 FP inh: blocks human PAF acetylhydrolase 1B catalytic subunit 3. 0.28% of 340,000 active. recombinant PAFAH1B3, FP-rhodamine probe, fluorescence polarization. Q15102. inhibition, % at 3.39 µM;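 active means inhibition above the screen-wide average of all tested compounds plus 3 SD, cut at about 25% in these data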;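 further: 0% = enzyme with DMSO only and 100% = wells lacking PAFAH1B3 protein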
PME-1 inh: PME-1 (human) inhibition; Q9Y570; recombinant PME-1, FP-Rh probe fluorescence polarization; inhibition, % at 5.9 µM; 0.53% of 320,000 active;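 active means inhibition above the campaign mean of all compounds plus 3 SD, cut at about 26% in these data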;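 further: competitive labeling of PME-1 active site by serine hydrolase directed probe; 0% = PME-1 with DMSO and 100% = wells lacking PME-1 enzyme; inhibitors block probe labeling so polarization falls and inhibition rises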
pPAFAH FP inh: inhibitors of human plasma PAF acetylhydrolase (pPAFAH). 1.5% of 330,000 active. Q13093. AID 463082. recombinant pPAFAH, FP-rhodamine probe fluorescence polarization. inhibition, % at 3.39 µM;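 active means inhibition above the mean inhibition across the screen plus 3 SD, cut at about 25% in these data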;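 further: inhibitors block binding of the rhodamine activity-based probe so polarization drops; 0% = enzyme with DMSO and 100% = wells lacking pPAFAH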
Target sequence (Q13093 whole entry, looked up): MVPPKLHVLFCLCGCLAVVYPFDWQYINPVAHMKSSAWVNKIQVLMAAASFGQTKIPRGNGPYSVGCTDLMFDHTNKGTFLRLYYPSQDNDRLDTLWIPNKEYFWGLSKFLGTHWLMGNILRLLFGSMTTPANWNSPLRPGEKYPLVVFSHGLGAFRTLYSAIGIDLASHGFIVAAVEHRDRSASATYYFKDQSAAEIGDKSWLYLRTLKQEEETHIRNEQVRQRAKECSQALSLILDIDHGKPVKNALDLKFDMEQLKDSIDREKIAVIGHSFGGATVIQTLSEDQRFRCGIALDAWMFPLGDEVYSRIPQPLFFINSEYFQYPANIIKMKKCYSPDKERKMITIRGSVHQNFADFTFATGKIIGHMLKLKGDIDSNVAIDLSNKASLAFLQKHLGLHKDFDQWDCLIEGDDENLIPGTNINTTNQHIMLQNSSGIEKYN
PAFAH1B2 FP inh: PAFAH1B2 (human) inhibition; AID 492953; P68402; recombinant PAFAH1B2, FP-rhodamine activity probe, fluorescence polarization; inhibition, % at 3.39 µM; 1.2% of 340,000 active;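 active means inhibition above the mean of all tested compounds plus 3 SD, cut at about 24% in these data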;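 further: 0% = enzyme with DMSO and 100% = wells lacking PAFAH1B2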
Target sequence (P68402 whole entry, looked up): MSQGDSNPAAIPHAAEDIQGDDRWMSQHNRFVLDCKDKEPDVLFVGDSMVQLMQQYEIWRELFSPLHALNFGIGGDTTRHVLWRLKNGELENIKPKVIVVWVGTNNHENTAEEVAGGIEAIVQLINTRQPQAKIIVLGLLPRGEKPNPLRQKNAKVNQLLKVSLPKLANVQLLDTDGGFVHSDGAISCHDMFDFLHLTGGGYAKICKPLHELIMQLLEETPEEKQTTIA
PAFAH2 FP inh: PAFAH2 (human) inhibition; 0.99% of 340,000 active; Q99487; inhibition, % at 3.39 µM; recombinant PAFAH2, FP-rhodamine activity probe, fluorescence polarization; AID 492956;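 active means inhibition above the mean over all tested compounds plus 3 SD, cut at about 30% in these data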;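 further: inhibitors block probe labeling of enzyme so polarization drops; 0% = enzyme with DMSO and 100% = wells lacking PAFAH2 protein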
Fam108B counter: Fam108B inhibition, counter-screen for RBBP9 inhibitors; recombinant Fam108B, FP-Rh probe fluorescence polarization; inhibition, % at 9.51 µM; 0.33% of 300,000 active;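 active means inhibition above the screen mean inhibition plus 3 SD, computed separately per campaign, cut at about 18% in these data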;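 further: inhibitors lower polarization as less probe binds the enzyme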
* hit, by the source's call; · = no result given. Sampled rows, rich in hits. Any-hit rate of the full collection: about 2.9%.

SMILES	PAFAH1B3 FP inh	PME-1 inh	pPAFAH FP inh	PAFAH1B2 FP inh	PAFAH2 FP inh	Fam108B counter
Cc1cc(C(=O)COc2cccc3cccnc23)c(C)n1C	6.6	18.5	26.2*	13.2	25.7	8.3
O=S(=O)(c1ccc(Cl)cc1)N1CCN(c2ccc(N3CCOCC3)nn2)CC1	-2.1	11.6	4.7	26.4*	-4.9	1.4
Cc1[nH]n(C(N)=S)c(=O)c1N=Nc1ccc([N+](=O)[O-])cc1Cl	6.0	·	·	0.4	26.6	·
COc1ccc(C(=NNc2ccccc2C(=O)O)c2ccc(OC)cc2)cc1	11.8	1.3	33.2*	6.5	18.7	8.2
Cc1ccc2nc(Cl)c(/C=N/Nc3ccc(C(=O)O)cc3)cc2c1	10.2	-4.5	30.1*	3.9	-4.0	12.5
CC(C)(C)C1CCC2(CC1)SCC(=O)N2c1ccccc1 (stereo not drawn)	6.8	3.5	5.4	2.6	2.6	2.6
O=c1c(O[C@H]2O[C@@H](CO)[C@H](O)[C@@H](O)[C@@H]2O)c(-c2ccc(O)cc2)oc2cc(O)cc(O)c12	1.8	5.1	-2.7	3.4	1.6	·
CC(=O)C[C@@H](O)CC(=O)[C@@H]1OC(=O)CCCCCCCCc2ccccc21	-10.7	·	3.5	28.4*	-3.5	·
COc1ccccc1CNc1ccc(N2CCCCC2)cc1	7.6	-1.7	26.8*	7.4	3.6	5.0
O=C(N1CCCCC1)C1(c2ccccc2)CCCCC1	3.0	6.6	1.5	29.6*	-3.1	-1.3
O=C(O)c1cc(-n2nnnc2SCc2ccccc2F)ccc1Cl	2.2	3.0	1.2	0.7	-0.4	-1.1
CSCC(=O)NC1CCCN(C2Cc3ccccc3C2)C1 (stereo not drawn)	-4.4	2.0	2.3	3.6	5.5	0.8
O=C(Cc1ccccc1)NCCc1ccc(Cl)cc1Cl	6.0	-3.0	-5.7	4.1	3.0	-9.3
OCc1nc2ccccc2n1CCCOc1ccc(Br)cc1	4.2	2.0	31.1*	9.0	-7.8	0.0
COC(=O)Nc1ccc(S(=O)(=O)N2CCC(Cc3ccccc3)CC2)cc1	-12.1	-34.2	-17.6	4.5	0.7	-26.3
COc1cc(-c2oc3cc(O)cc(O)c3c(=O)c2O[C@@H]2O[C@H](COC3O[C@@H](C)[C@H](O)[C@@H](O)[C@H]3O)[C@@H](O)[C@H](O)[C@H]2O)ccc1O (stereo partly drawn)	5.5	·	-3.8	3.5	-8.0	·
O=C(CN1C(=O)NC(c2ccccc2)(c2ccccc2)C1=O)NC1CCCC1	-2.3	0.4	-1.9	0.9	-6.4	·
Cc1ccc(NC(=O)OCCN2CCN(S(=O)(=O)c3ccc(C)cc3)CCC2=O)cc1	9.0	6.3	10.9	28.7*	2.8	-0.2
O=C(COC(=O)C1CCC1)NCc1ccccc1	-6.2	-3.8	8.1	3.0	6.4	-0.1
CC1C2(C)OC(=N)C(C#N)(C(C)O2)C1(C#N)C#N (stereo not drawn)	59.6*	0.6	3.9	52.6*	75.4*	8.9
Cn1c(N/N=C/c2c[nH]c3ccccc23)nc2ccccc21	8.0	29.6*	13.1	4.8	8.3	3.6
Cc1cccc(NS(=O)(=O)c2csc(C(N)=O)c2)c1C	2.5	-5.0	26.8*	-5.7	-2.9	-3.0
CCCC[C@@H]1C=C(C(=O)O)[C@H](c2ccc(C)cc2)N1S(=O)(=O)c1ccc(C)cc1	3.3	·	6.3	2.4	15.3	·
COc1cc(CNc2ccc(N3CCCC3)cc2)cc(Cl)c1OC	9.8	6.0	28.2*	6.8	-3.8	7.2
CCOc1ccc(C2c3c(oc4cc(C)c(C)cc4c3=O)C(=O)N2CCCN(C)C)cc1OC (stereo not drawn)	-9.7	-3.3	-7.4	3.4	-3.2	1.5
SMILES	PAFAH1B3 FP inh	PME-1 inh	pPAFAH FP inh	PAFAH1B2 FP inh	PAFAH2 FP inh	Fam108B counter
CC1CCN(S(=O)(=O)c2ccc(NC(=O)c3ccco3)cc2)CC1	9.1	1.2	-5.2	27.0*	-10.8	0.5
CC1CN(c2ncnc3c2c(-c2ccccc2)cn3-c2ccc(F)cc2)CC(C)O1 (stereo not drawn)	5.9	-1.9	-0.1	-1.8	5.3	-7.0
COc1ccc(/C=N\NC(=O)c2cc(O)c(O)c(O)c2)cc1CN1CCN(c2ccc(F)cc2)CC1	12.9	20.6	30.5*	-6.3	-6.3	13.8
NC(=S)N/N=C/c1ccc(-c2ccc(SC(F)F)cc2)o1	-2.2	11.9	27.1*	0.5	-5.9	-3.3
O=C(CCNC(=O)C1CCN(S(=O)(=O)c2ccccc2)CC1)NCc1ccncc1	4.7	-0.4	5.6	4.4	4.3	-2.2
O=C(COC(=O)COc1ccccc1)NC12CC3CC(CC(C3)C1)C2	-2.2	6.2	12.5	25.1*	2.3	·
COC(=O)c1ccc(/C=N/OCC(=O)NC2CCCC(C)C2C)cc1 (stereo not drawn)	4.2	3.6	6.5	4.8	5.3	-1.5
O=C(Cc1ccc(Cl)cc1)Nc1ccc(Cl)cn1	6.4	-3.4	-0.3	6.4	-7.8	1.4
COc1cc(C(C)=O)ccc1COc1ccc(C(=O)OCC(N)=O)cc1OC	-0.6	-3.3	-2.1	0.4	2.0	-2.2
COc1ccccc1NS(=O)(=O)c1ccc(NC(=O)c2ccncc2)cc1	3.0	15.2	1.9	3.1	7.4	-3.5
NC(=S)n1[nH]c(-c2ccc([N+](=O)[O-])cc2)c(N=Nc2ccc(O)cc2)c1=O	10.7	-4.8	31.9*	6.7	10.8	11.2
COc1ccc(N(C)C(=O)c2cc3c(s2)-c2ccc(Cl)cc2S(=O)(=O)C3)c(OC)c1	3.4	3.8	-3.1	-2.8	2.5	-7.8
Cc1ccc(S(=O)(=O)N2[C@@H](c3ccc(C#N)cc3)C(C(=O)O)=C[C@H]2C(C)(C)C)cc1	10.8	·	-5.8	19.6	3.2	·
CNCC(O)c1ccc(OC(=O)C(C)(C)C)c(OC(=O)C(C)(C)C)c1 (stereo not drawn)	1.2	3.1	2.9	27.0*	-0.4	1.1
Cc1cnccc1CN(C)C(=O)C1CCC(=O)N(Cc2ccccc2F)C1 (stereo not drawn)	9.9	7.1	4.9	0.6	1.3	6.1
N#Cc1c(Cl)nc(N/N=C/c2ccccc2)c(Cl)c1Cl	1.0	6.0	28.8*	-0.3	-0.2	4.8
CC(NC(=O)c1ccc([N+](=O)[O-])o1)C12CC3CC(CC(C3)C1)C2 (stereo not drawn)	11.3	-3.2	0.3	38.6*	15.8	-4.2
CC(=O)N1CCc2cc(NS(=O)(=O)c3cccs3)ccc21	4.1	-2.4	0.4	-5.1	8.5	1.1
CC(=O)N1CCN(c2ccc(Oc3ccc([N+](=O)[O-])c(C(F)(F)F)c3)cc2)CC1	4.5	1.6	24.7*	7.4	-6.5	-0.1
COc1ccc(C(=O)c2ccc(OC)c(OC)c2)cc1OC	4.4	-0.1	0.7	6.8	-9.5	1.0
Cc1nn(C)c(Cl)c1CN1CCCC(CCC(=O)NCc2ccccc2F)C1 (stereo not drawn)	5.6	-1.2	3.2	1.1	0.8	0.8
Cc1ccccc1NS(=O)(=O)c1ccc(NC(=O)c2ccco2)cc1	11.7	2.8	29.3*	5.3	-30.6	-7.7
